AC50 and outcome data for eight compounds are collected here from PubChem BioAssay (EPA / NIEHS).

“And” between values parts separate entries of the source, which are not always exact repeats. Equal entries are not always repeated. Results filed as inconclusive are left out. Where a structure was tested more than once in an assay, its records may differ in their call. The source made the active and inactive calls. How the source made its calls, unless noted: active means hit-call score of the fitted dose curve at least 0.9, where 1 is the maximum; inconclusive means response in the unintended direction; inactive means score below 0.9.

Test [1] has as its system rat Norepinephrine Transporter (NET), gene 83511. In words: NVS_TR_rNET: NovaScreen (NVS) Transporter Assay for rat Norepinephrine Transporter (NET) (AID 2283373). In outline:
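Competitive radioligand displacement at the rat NET using forebrain membrane preparations, 1 h incubation, filter-based scintillation readout. Primary testing in duplicate at a single 25 uM concentration; confirmed actives retested across concentrations.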

Test [2] deals with human Dopamine Transporter (DAT), SLC6A3 (gene 6531) (UniProt Q01959). In words: NVS_TR_hDAT: NovaScreen (NVS) Transporter Assay for human Dopamine Transporter (DAT) (AID 2283374).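 Further: activity means loss of bound radioligand signal relative to DMSO.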 In a few lines: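 Duplicate single-point screening at 25 uM preceded concentration-series follow-up of actives. Binding was measured by competitive displacement of a radioligand from DAT protein, filter-counted by scintillation 1 h after dosing. Decrease relative to DMSO taken as activity.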

Test [3] has as its target rat Serotonin Transporter (SERT), Slc6a4 (gene 25553) (UniProt P31652). Put plainly: NVS_TR_rSERT: NovaScreen (NVS) Transporter Assay for rat Serotonin Transporter (SERT) (AID 2283375). In a few lines:
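Steps: rat forebrain membranes dosed with chemical (25 uM duplicate primary; concentration series for actives); 1 h incubation; labelled ligand bound, filtered, counted by scintillation. Activity scored as signal loss vs DMSO.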

The target of test [4] is human Norepinephrine Transporter (NET), SLC6A2 (gene 6530) (UniProt P23975). Put plainly: NVS_TR_hNET: NovaScreen (NVS) Transporter Assay for human Norepinephrine Transporter (NET) (AID 2283377).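 Further: cell-free membrane protein extracted from CHO cells expressing human NET; displacement of radioligand from human NET seen as loss of scintillation signal.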 In a few lines: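 Single-concentration duplicate screen at 25 uM, then concentration-response for actives; displacement of specific radioligand from human NET in CHO membrane extracts, filter-based scintillation detection at 1 h relative to DMSO.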

For test [5], the target named is mouse Estrogen Receptor alpha (Era), Esr1 (gene 13982) (UniProt P19785). Put plainly: NVS_NR_mERa: NovaScreen (NVS) Nuclear Receptor Binding Assay for mouse Estrogen Receptor alpha (Era) (AID 2283378).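 Further: hit means loss of bound radioligand signal relative to DMSO.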 In a few lines: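 Test chemicals competed against a specific radioligand for binding to cell-free mouse Era. Duplicate wells at 25 uM were read 18 hours later by filter-based radiodetection, with loss of signal against DMSO scored as activity.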

Test [6] has as its target Estrogen receptor beta (Homo sapiens) (UniProt Q92731). Put plainly: OT_ER_ERbERb_1440: Odyssey Thera (OT) 24-hour HEK293T Protein-Complementation Assay for Estrogen Receptor-beta/-beta Homodimer (AID 2283380).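 Further: fluorescence gain from ER beta LBD homodimer complementation read by laser scanning cytometry; scored as signal increase over DMSO baseline for both agonists and antagonists.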 In outline: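 Fluorescence increase, nuclear for agonists or whole-cell for antagonists, relative to DMSO vehicle, quantified by laser scanning cytometer after fixation and Draq5 staining. Readout from 24 h treatment of HEK293T cells carrying complementation-paired ER beta LBD (aa 310-547).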

Test [7] has as its target Estrogen receptor (Homo sapiens) (UniProt P03372). In words: OT_ERa_GFPERaERE_0480: Odyssey Thera (OT) 8-hour HeLa Transcription Induction Assay for Estrogen Receptor (AID 2283381; active means hit-call score of the fitted dose curve at least 0.9, where 1 is the maximum; inactive means score below 0.9). In outline: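 GFP-ERE reporter, HeLa, 8 h exposure. Readout: fluorescence microscopy, high-content image analysis. Fit direction positive vs DMSO negative control.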
Test [8] shares this target. Put plainly: OT_ERa_GFPERaERE_0120: Odyssey Thera (OT) 2-hour HeLa Transcription Induction Assay for Estrogen Receptor (AID 2283382). In a few lines: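 Fluorescence microscopy read-out: inducible fluorescent protein reporter in HeLa cells, imaged 2 h post-dose. Signal increase over DMSO negative control fitted as single primary endpoint via high content image analysis.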

Test [9] concerns the target Bile acid receptor (Homo sapiens) (UniProt Q96RI1). In words: OT_FXR_FXRSRC1_0480: Odyssey Thera (OT) 8-hour HEK293T Protein-Complementation Assay for Farnesoid X receptor/SRC-1 Co-activator (AID 2283383). In a few lines: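 Fluorescence intensity read-out, 8 h post-dose, HEK293T protein-fragment complementation; FXR bait and SRC-1 prey each linked to reporter fragments. Activity scored as signal increase over DMSO negative control.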

Test [10] has the same target. In words: OT_FXR_FXRSRC1_1440: Odyssey Thera (OT) 24-hour HEK293T Protein-Complementation Assay for Farnesoid X receptor/SRC-1 Co-activator (AID 2283384). In outline:
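Fluorescence readout, 24 h post-dose, HEK293T; FXR and SRC-1 fused to complementary reporter fragments, association reconstitutes signal. Positive-direction fit vs DMSO baseline.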

Test [11] addresses Retinoic acid receptor RXR-alpha (Homo sapiens) (UniProt P19793). Put plainly: OT_NURR1_NURR1RXRa_0480: Odyssey Thera (OT) 8-hour HEK293T Protein Complementation Assay for Nurr1/retinoid X receptor (RXR) (AID 2283385). In a few lines: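 Read-out: fluorescence from protein-fragment complementation between Nurr1 and RXRα in human HEK293T cells, 8 h after dosing. DMSO served as negative control; increased signal counted as activity.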

Test [12] shares this target. In words: OT_NURR1_NURR1RXRa_1440: Odyssey Thera (OT) 24-hour HEK293T Protein Complementation Assay for Nurr1/retinoid X receptor (RXR) (AID 2283386). In outline:
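Fluorescence PCA read-out; HEK293T; 24 h post-dose; bait/prey fused to reporter fragments; gain-of-signal fit vs DMSO negative control.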

The target of test [13] is Peroxisome proliferator-activated receptor gamma (Homo sapiens) (UniProt P37231). In words: OT_PPARg_PPARgSRC1_0480: Odyssey Thera (OT) 8-hour Protein-Complementation Assay for Peroxisome Proliferator-activated Receptor Gamma / SRC-1 Co-activator (AID 2283387).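 Further: nuclear to cytoplasmic split Venus YFP fluorescence ratio reporting PPARg SRC-1 interaction.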 In outline: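 HEK293T transiently transfected with PPARg and SRC-1 fused to Venus YFP fragments, compounds 8 h at 37C. Fixed, Draq5-stained cells imaged; nuclear/cytoplasmic 488 nm fluorescence ratio over at least 350 cells per image; gain fitted versus DMSO.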

Test [14] shares this target. Put plainly: OT_PPARg_PPARgSRC1_1440: Odyssey Thera (OT) 24-hour Protein-Complementation Assay for Peroxisome Proliferator-activated Receptor Gamma/ SRC-1 Co-activator (AID 2283388). In a few lines: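 Transient HEK293T, YFP fragments 1-158/159-239 (mutant IFP1/IFP2) fused to PPARg/SRC-1; 24 h dosing; fix 4% formaldehyde, Draq5; Opera imaging 488/635 nm; N/C ratio, gain vs DMSO.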

Test [15] has the same target. In words: NVS_NR_hPPARg: NovaScreen (NVS) Nuclear Receptor Binding Assay for human Peroxisome Proliferator-activated Receptor gamma (PPARg) (AID 2283370). In a few lines: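 Fluorescence polarization measures competitive binding to extracted PPARg in a cell-free format. Reading is taken at 2 h; activity is signal loss relative to DMSO. Screening at 25 uM in duplicate preceded confirmatory dose series.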

A short description of test [16]: CEETOX_H295R_11DCORT: CeeTox H295R High-throughput Steroidogenesis Assay for 11-Deoxycortisol (11DCORT) (AID 2283432; active means hit-call score of the fitted dose curve at least 0.9, where 1 is the maximum; inactive means score below 0.9). The following applies: actives raise or lower the signal. In a few lines: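 H295R cells prestimulated 48 h with 10 uM forskolin, then exposed 48 h to chemical in 0.1% DMSO. 11-Deoxycortisol in medium quantified by HPLC-MS/MS after MTBE extraction; bidirectional fit versus DMSO. MTT viability read in same wells.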

Test [17] can be described thus: CEETOX_H295R_OHPREG: CeeTox H295R High-throughput Steroidogenesis Assay for OH-Pregnenolone (OHPREG) (AID 2283434; active means hit-call score of the fitted dose curve at least 0.9, where 1 is the maximum; inactive means score below 0.9). The following applies: actives raise or lower the signal. In a few lines:
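Secreted 17alpha-hydroxypregnenolone measured by HPLC-MS/MS after liquid-liquid extraction. Human adrenal H295R cells received 48 h forskolin (10 uM) stimulation before 48 h chemical exposure at 0.1% final DMSO; MTT viability in same wells; bidirectional fit against DMSO.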

Test [18] can be described thus: CEETOX_H295R_OHPROG: CeeTox H295R High-throughput Steroidogenesis Assay for OH-Progesterone (OHPROG) (AID 2283435; active means hit-call score of the fitted dose curve at least 0.9, where 1 is the maximum; inactive means score below 0.9). The following applies: actives raise or lower the signal. In outline: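 HPLC-MS/MS quantification of 17alpha-hydroxyprogesterone secreted by H295R cells after 48 h chemical exposure, following 48 h 10 uM forskolin prestimulation. Gain or loss of signal fitted relative to DMSO. Viability checked by MTT in the same wells.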

Test [19] addresses human Serotonin Transporter (SERT), SLC6A4 (gene 6532) (UniProt P31645). Put plainly: NVS_TR_hSERT: NovaScreen (NVS) Transporter Assay for human Serotonin Transporter (SERT) (AID 2283372). In a few lines:
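Human platelet membrane preparation; displacement of radioligand from serotonin transporter measured after 1 h by filtration and scintillation counting. Single 25 uM duplicate screen, then concentration series for actives, with DMSO as negative baseline.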

In test [20] the target is Agonist Androgen Response Element (ARE), AR (gene 367) (UniProt P10275). In words: OT_AR_ARELUC_AG_1440: Odyssey Thera (OT) 24-hour CHO-K1 Luciferase Assay for Agonist Androgen Response Element (ARE) (AID 2283379). In outline: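 Readout: luciferase bioluminescence from CHO-K1 ARE-luc cells, measured 24 h post-dosing; agonism = increased mean luminescence vs DMSO controls, fitted in positive direction.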

Sequence of rat Serotonin Transporter (SERT), Slc6a4 (gene 25553) (P31652 whole entry, looked up): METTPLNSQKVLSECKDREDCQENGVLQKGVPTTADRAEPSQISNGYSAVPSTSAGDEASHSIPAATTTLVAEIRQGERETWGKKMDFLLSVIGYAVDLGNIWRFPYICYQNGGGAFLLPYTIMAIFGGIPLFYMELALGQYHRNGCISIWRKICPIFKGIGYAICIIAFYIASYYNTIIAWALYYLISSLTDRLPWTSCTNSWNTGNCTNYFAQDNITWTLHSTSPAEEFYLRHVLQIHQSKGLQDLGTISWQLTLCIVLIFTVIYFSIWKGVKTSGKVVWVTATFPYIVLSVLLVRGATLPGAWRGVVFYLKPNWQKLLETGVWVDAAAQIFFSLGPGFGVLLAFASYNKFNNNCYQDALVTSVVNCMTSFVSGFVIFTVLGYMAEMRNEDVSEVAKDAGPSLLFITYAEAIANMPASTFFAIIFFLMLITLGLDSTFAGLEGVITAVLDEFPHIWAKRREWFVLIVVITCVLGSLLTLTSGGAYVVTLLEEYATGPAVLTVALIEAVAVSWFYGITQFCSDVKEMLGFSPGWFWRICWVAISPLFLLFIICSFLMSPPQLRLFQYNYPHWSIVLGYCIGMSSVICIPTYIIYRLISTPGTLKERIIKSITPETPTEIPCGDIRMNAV
Sequence of human Dopamine Transporter (DAT), SLC6A3 (gene 6531) (Q01959 whole entry, looked up): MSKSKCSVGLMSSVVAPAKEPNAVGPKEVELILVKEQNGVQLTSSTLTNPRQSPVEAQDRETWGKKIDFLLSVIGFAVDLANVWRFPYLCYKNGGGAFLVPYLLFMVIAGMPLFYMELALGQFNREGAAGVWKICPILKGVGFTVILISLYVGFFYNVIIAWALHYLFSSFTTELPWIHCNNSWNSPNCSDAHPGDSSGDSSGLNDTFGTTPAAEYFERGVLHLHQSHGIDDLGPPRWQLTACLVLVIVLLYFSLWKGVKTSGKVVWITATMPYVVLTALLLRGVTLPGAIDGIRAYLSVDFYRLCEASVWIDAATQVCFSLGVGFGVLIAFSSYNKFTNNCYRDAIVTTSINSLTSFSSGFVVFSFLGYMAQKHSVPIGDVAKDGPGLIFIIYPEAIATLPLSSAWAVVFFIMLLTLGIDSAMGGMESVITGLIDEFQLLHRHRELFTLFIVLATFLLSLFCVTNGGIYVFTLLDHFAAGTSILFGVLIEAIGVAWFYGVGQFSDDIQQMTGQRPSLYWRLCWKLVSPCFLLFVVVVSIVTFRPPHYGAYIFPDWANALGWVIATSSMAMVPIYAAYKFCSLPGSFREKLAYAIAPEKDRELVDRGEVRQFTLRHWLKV
Sequence of human Norepinephrine Transporter (NET), SLC6A2 (gene 6530) (P23975 whole entry, looked up): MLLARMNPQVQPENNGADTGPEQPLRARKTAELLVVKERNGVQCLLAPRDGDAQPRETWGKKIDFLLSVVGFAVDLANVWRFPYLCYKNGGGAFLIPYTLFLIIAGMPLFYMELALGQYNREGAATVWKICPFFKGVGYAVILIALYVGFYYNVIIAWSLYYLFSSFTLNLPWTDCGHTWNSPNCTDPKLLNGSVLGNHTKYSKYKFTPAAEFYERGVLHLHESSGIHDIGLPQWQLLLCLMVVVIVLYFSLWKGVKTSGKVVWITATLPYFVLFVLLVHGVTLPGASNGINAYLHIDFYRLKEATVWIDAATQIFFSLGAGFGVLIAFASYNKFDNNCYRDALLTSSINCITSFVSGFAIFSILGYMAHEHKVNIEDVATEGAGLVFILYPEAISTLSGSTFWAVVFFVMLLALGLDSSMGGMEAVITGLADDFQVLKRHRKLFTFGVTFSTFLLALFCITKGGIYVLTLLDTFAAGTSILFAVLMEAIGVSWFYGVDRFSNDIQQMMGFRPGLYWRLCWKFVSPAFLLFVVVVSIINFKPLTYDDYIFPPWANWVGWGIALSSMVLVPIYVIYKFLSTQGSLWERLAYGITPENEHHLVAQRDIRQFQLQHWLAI
Sequence of Retinoic acid receptor RXR-alpha (Homo sapiens) (P19793 whole entry, looked up, the tested form may be a part): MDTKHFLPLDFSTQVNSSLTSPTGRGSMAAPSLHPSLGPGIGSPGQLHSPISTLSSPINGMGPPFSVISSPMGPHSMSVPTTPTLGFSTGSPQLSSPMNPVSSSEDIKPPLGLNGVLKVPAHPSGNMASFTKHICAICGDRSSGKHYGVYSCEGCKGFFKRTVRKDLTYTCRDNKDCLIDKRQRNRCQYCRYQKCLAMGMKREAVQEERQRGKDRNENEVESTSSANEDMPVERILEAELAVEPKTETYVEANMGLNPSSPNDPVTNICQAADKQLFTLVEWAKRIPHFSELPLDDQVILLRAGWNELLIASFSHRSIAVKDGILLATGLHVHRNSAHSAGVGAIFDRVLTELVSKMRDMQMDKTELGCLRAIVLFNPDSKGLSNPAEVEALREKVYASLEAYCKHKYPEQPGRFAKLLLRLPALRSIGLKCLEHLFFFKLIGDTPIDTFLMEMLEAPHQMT
Sequence of Peroxisome proliferator-activated receptor gamma (Homo sapiens) (P37231 whole entry, looked up, the tested form may be a part): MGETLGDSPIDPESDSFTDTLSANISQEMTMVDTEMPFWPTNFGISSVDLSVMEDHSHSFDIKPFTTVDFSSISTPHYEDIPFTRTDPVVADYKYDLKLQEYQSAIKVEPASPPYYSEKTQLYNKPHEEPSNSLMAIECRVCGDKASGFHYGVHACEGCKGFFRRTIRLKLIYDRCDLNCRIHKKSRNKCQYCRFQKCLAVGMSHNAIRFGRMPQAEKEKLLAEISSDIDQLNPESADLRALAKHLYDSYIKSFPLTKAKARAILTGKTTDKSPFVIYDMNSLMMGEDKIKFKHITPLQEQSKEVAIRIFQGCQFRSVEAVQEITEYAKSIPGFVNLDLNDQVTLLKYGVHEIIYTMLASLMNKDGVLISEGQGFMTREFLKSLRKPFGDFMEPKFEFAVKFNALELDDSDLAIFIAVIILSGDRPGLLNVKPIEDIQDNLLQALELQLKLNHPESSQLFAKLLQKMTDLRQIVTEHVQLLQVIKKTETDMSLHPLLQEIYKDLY
Sequence of mouse Estrogen Receptor alpha (Era), Esr1 (gene 13982) (P19785 whole entry, looked up): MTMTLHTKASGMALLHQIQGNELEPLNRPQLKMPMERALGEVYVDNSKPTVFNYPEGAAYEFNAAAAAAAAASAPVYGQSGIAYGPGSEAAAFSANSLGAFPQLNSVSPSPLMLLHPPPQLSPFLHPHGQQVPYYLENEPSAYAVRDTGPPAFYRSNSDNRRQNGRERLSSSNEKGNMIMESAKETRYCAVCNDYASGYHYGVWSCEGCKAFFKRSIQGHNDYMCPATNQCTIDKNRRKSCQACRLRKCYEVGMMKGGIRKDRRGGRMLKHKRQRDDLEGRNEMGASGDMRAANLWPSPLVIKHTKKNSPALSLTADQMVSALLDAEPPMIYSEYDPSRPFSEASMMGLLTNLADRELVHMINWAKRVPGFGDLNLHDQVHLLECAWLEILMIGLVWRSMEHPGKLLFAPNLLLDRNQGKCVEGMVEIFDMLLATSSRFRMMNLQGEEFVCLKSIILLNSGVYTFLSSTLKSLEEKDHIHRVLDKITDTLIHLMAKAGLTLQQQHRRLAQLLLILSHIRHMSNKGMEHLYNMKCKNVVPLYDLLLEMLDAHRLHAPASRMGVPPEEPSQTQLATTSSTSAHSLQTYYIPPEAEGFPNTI
Sequence of Bile acid receptor (Homo sapiens) (Q96RI1 whole entry, looked up, the tested form may be a part): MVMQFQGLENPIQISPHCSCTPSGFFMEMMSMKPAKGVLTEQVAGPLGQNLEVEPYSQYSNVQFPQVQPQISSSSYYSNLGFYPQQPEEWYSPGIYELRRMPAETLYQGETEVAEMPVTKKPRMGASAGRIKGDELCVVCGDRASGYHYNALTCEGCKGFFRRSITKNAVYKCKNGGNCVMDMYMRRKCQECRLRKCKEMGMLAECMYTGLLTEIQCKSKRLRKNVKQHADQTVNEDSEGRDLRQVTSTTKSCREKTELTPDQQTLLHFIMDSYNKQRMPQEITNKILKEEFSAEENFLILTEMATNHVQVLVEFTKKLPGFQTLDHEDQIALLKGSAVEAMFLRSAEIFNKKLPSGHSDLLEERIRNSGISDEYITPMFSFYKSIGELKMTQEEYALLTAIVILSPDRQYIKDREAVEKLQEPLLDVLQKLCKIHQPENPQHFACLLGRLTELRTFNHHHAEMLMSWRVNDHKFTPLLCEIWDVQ
Sequence of Estrogen receptor beta (Homo sapiens) (Q92731 whole entry, looked up, the tested form may be a part): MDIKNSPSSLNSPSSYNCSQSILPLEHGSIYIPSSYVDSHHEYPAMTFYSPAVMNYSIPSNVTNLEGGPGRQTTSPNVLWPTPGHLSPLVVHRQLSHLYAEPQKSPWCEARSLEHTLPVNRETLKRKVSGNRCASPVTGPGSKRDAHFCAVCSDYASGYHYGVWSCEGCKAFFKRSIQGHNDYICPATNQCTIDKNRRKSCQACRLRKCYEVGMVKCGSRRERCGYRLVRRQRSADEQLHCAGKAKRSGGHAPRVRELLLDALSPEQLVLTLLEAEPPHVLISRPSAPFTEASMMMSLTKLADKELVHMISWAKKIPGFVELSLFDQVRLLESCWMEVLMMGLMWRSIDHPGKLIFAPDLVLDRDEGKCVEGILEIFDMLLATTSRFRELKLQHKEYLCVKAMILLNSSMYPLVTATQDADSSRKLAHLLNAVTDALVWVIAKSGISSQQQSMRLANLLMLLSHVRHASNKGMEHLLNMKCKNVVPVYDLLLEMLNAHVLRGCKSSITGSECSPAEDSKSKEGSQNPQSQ

On to `COc1cc(C(=O)NC2CCN(C)CC2)ccc1Nc1ncc2c(n1)N(C1CCCC1)CC(F)(F)C(=O)N2C`, for which the AC50 in test [1] was 9.31 µM (active); in test [2] it was 8.6 µM (active); in test [4], 23.2 µM (active); in test [5] it was 1.49 µM (active); in test [6], 1.94 µM (active); in [9], 11 µM (active). Moreover, the AC50 in test [10] was 11 µM (active); in [11], 10.9 µM (active); in test [12] it was 11 µM (active). For the same compound, the compound was called inactive in test [3], in test [7], in test [8], in test [13] and in test [14].
On to `CCCCCCCCCCCC[N+](C)(C)C`, for which the result in test [15], in test [6], in test [13], in test [14], in test [16] and in [17] was inactive. The result in [18] was inactive. Moreover, the AC50 is 10.5 µM (active) in test [2], 13.7 µM (active) in test [3] and 7.96 µM (active) in test [4].
As to `c1ccc2ccccc2c1`, the compound was called inactive in test [15], in [7], in [8], in test [10], in [12] and in [13]. The call in [14] was inactive.
As for `CN(C[C@@H](CC[N+]12CCC(C3CCCCC3)(CC1)CC2)c1ccc(Cl)c(Cl)c1)C(=O)c1cc(C(F)(F)F)cc(C(F)(F)F)c1`, the AC50 was 17.5 µM (active) in test [19]; 1.95 µM (active) in test [2]; 16.7 µM (active) in test [3]; 1.38 µM (active) in test [4]; 12.4 µM (active) in test [7]; 85.4 µM (active) in test [9]. For the same compound, in test [10], the AC50 was 78.1 µM (active). Moreover, the compound was called inactive in [5], in test [20], in test [6], in test [8], in [13] and in test [14].
Regarding `CCCCCCCCOC(=O)c1cc(O)c(O)c(O)c1`, the AC50 was 25 µM (active) in [15]; 19.9 µM (active) in test [2]; 5.24 µM (active) in test [4]; 11.3 µM (active) in [5]; 11.6 µM (active) in test [6]; 50 µM (active) in [7]. Besides, the AC50 was 3.33 µM (active) in test [8], 63.6 µM (active) in [9] and 68.5 µM (active) in test [12]. In addition, the compound was called inactive in test [11], in test [12], in test [13], in [14], in test [16] and in test [17]. Besides, the result in [18] was inactive.
Consider `O=CCCCC=O`, for which the compound was called inactive in test [15], in test [7], in [8], in test [10], in test [12] and in [13]. Moreover, the result in test [14] was inactive. The AC50 in [9] was 40.2 µM (active); in test [11] it was 50 µM (active).
With `O=C1O[C@H]([C@@H](O)CO)C(O)=C1O`, the outcome in test [15], in test [6], in [12], in test [13] and in [14] was inactive.
As for `O=C(O)Cc1cc(I)c(Oc2ccc(O)c(I)c2)c(I)c1`, the compound was called inactive in test [15], in test [6], in [9], in test [13] and in test [14]. In addition, in [10], the AC50 was 28.6 µM (active) and 29 µM (active) and 23.8 µM (active).

A word on the AC50: it is the concentration at which the activity in the assay is half-maximal.
